Screen size: about 48,000 compounds; about 13,000 (27%) showed an effect of 50% or more. This is one part of the list.
system: Wolbachia pipientis; experiment: Anti-Wolbachia Cell-Based Screen; assay type: functional; parameters: scale not given: in the data most compounds retested in dose-response had high values; settings: 5 µM

Compound | Percent Effect [%]
CSc1nsc(NC(=O)N2CCc3ccccc3C2)n1 | 111
CC(C)c1ncc2c(n1)CN(Cc1nc(-c3cccs3)no1)CC2 | 1.311
Cc1nc(CN2C(=O)C[C@@H]3[C@@H]2CCN3S(C)(=O)=O)cs1 | 77.62
Cc1cccc(C(C(=O)N(C)Cc2cc(C)no2)N(C)C)c1 (stereo not drawn) | -11.12
CCNc1nc(-c2cccnc2)c(-c2ccnc(N3CCOCC3)n2)s1 | 59.36
CSc1ccc(OC(C)C(=O)Nc2cc[nH]n2)cc1 (stereo not drawn) | 1.482
Cc1nc(CN2CCCn3cnc(COC(C)C)c3C2)cs1.O=C(O)C(F)(F)F | 6.346
Cn1ccnc1-c1cccc(NC(=O)NCCCN2CCOCC2)c1 | 9.655
O=C(NCCN1CCCCC1)c1cccc(Cl)c1Cl | -2.651
CCc1nc2c(c(NCc3nc(-c4cccnc4)no3)n1)CCNCC2 | -4.803
O=C1NCCN2CCN(C(=O)NCCc3ccccc3)CC12 (stereo not drawn) | -9.412
O=C(NCC(O)CN1CCc2ccccc2C1)Nc1cccnc1 (stereo not drawn) | 1.395
Cc1cc(C(=O)N2CCO[C@H]3[C@H](OCCN(C)C)CC[C@@H]32)c(C)[nH]1.O=C(O)C(F)(F)F | 104.2
CN1CCC(n2nc(Cc3cccc(Cl)c3)nc2Cn2cnnn2)CC1 | 20.47
Cc1noc([C@H]2C[C@H]3OCC[C@H]3N(C3CCC3)C2)n1.O=C(O)C(F)(F)F | 110.4
CNC(=O)C(C)NC(=O)c1ccc(Oc2cccnc2)cc1 (stereo not drawn) | -6.707
CSCCCNC(=O)C(c1cccc(F)c1)N(C)C (stereo not drawn) | -14.22
O=C(COCC1CC1)Nc1cc(-c2ccc(Br)s2)n[nH]1 | -5.562
CCc1nc(C2CCCN2CC(=O)Nc2c(C)nn(C)c2C)no1 (stereo not drawn) | -9.932
CC(C)(C)OC(=O)NCCC(=O)NCC(O)c1cccc(F)c1 (stereo not drawn) | -4.021
CC(C)c1nnc2n1CCN(C(=O)CN1Cc3ccccc3C1=O)C2 | -9.252

Compound | Percent Effect [%]
Cc1ccc(-c2nc(CN3CCc4nn(C)c(=O)cc4C3)co2)cc1 | -7.957
Cn1nc(-c2ccccc2NC(=O)c2cncc(Br)c2)ccc1=O | -4.851
COCC(=O)NC(c1ccc(Cl)cc1)C(F)(F)F (stereo not drawn) | 5.635
COC(=O)CN1CC(c2nc(Cc3ccccc3)no2)C1.O=C(O)C(=O)O | -2.345
CC(C)NC(=O)N1CCN(c2ccc(Cl)nn2)C(=O)C1 | 110.8
Cn1cc(C(C)(O)CNC(=O)c2cc(Br)cn2C)cn1 (stereo not drawn) | 0.5421
CCS(=O)(=O)N1CCC(CSc2ccccc2)C1 (stereo not drawn) | -7.795
Cc1nnc2n1CCN(C(=O)c1cn(-c3ccccc3)nn1)C2 | 102.5
CN(Cc1noc2c1CCCC2)C(=O)CN1C(=O)CSc2ccccc21 | 0.5887
CC(C)c1n[nH]c(C2CN(Cc3ncc[nH]3)CCO2)n1 (stereo not drawn) | -3.355
CC(C)COCCC(=O)NCCC(=O)N1CCN(c2ccccn2)CC1 | 140.4
CCc1nsc(NC2CC(=O)N(C(C)(C)C)C2)n1 (stereo not drawn) | -4.433
Cc1ccc(-c2cc(CNCCn3cc(C)cn3)on2)cc1 | -23.87
O=C(c1ccco1)N1CCc2ncnc(NCc3ccccn3)c2CC1 | -3.443
O=C(c1ccco1)N1CCC(n2nc(-c3ccco3)ccc2=O)CC1 | 74.86
O=C(COCC1CC1)Nc1ccn(Cc2cccc3cccnc23)n1 | -5.086
CCc1nc(CN(C)C(=O)CSC)no1 | 99.89
CCOc1ccc(Cl)c(C(=O)N2CCCN(CC(N)=O)CC2)n1 | 93.33
COc1cc(C)nc(N2CCN(C(=O)c3ccn(C)c(=O)c3)CC2)n1 | 111.9
Fc1cnc(N2CC[C@@H]3O[C@@H](COCc4ccccn4)CC[C@@H]32)nc1.O=C(O)C(F)(F)F.O=C(O)C(F)(F)F | -20.87
Cc1ccc(CNC(=O)c2nc3c(n2C)CCN(c2ncccn2)C3)o1 | 77.66

Compound | Percent Effect [%]
Nc1ccc(-c2cc(O)cc(CCC3CCCCN3)c2)cn1 (stereo not drawn) | -4.594
Cc1cc(C2CCCN2CCCS(=O)(=O)c2ccccc2)no1 (stereo not drawn) | -10.32
CCc1ccc(CN(C)c2cc(COC)nc3ccnn23)cc1 | -31
Cc1cc(C)n(CC(=O)N2CCC(c3ccn4nccc4n3)CC2)n1 | 104.2
Cn1ncc2c1CCCC2NCc1ccc(OCc2cccnc2)cc1 (stereo not drawn) | 102.9
CCC(NC(=O)c1cnc(N(C)C)nc1C)c1ccc(S(C)(=O)=O)cc1 (stereo not drawn) | -15.6
O=C(NC1(c2nnn(CC3CC3)n2)CCCC1)c1ccccc1 | -31.69
NC(=O)C1CN(Cc2c[nH]cn2)CCN(C2CCOCC2)C1 (stereo not drawn) | -9.995
Cc1nc2sccn2c1CNC1(c2ccccc2F)CCCC1.O=C(O)CC(O)(CC(=O)O)C(=O)O | 86.58
O[C@H]1[C@H](NCCSc2ccccn2)c2ccccc2C12CCNCC2 | -1.82
COCCn1c(=O)n(C)c(=O)c2ccc(C3CCN(C(C)=O)CC3)nc21 | 55.11
CCn1cnnc1CCNc1nc(C)cc(C)c1C#N | 126.1
COc1ccc(C)cc1CC(=O)Nc1cc(C)n[nH]1 | 4.97
COCCN(C/C=C/c1ccccc1)Cc1[nH]cnc1C | 0.6053
c1nc2c(c(NCCCn3cncn3)n1)CCN(CC1CCOC1)CC2 (stereo not drawn) | 11.83
CN(Cc1cccc(O)c1)C(=O)c1ccc(CCC(C)(C)O)cc1 | -13.77
CC(C)(C(=O)N1CCC(CS(N)(=O)=O)CC1)c1ccccc1F | -25.38
CC(C)(C)c1nnc(CNc2cc(F)ccc2OCC2CCCO2)o1 (stereo not drawn) | 0.05226
CCCNC(=O)c1ccc2c(c1)C(=O)N(CC(C)C)C2=O | 12.13
N#CCCN(CC1CCCO1)C(=O)c1ccc(C#N)cc1 (stereo not drawn) | 122.3
O=C(CC1CC1)N1Cc2nccn2CC(CN2CCCC2)C1 (stereo not drawn) | -4.92

Source: ChEMBL document CHEMBL3988442, “University of Dundee, Small-Polar-MMV Screening Library” (2021)
